# Results: PMC7862700, “An all-to-all approach to the identification of sequence-specific readers for epigenetic DNA modifications on cytosine”
# Experiments:
# Experiment in all cases: DAPPL (digital affinity profiling via proximity ligation, sequencing); 10 mM Tris-HCl pH 7.5, 50 mM NaCl, 1 mM DTT, 4% glycerol, room temperature, 30 min; GST-TFs on glutathione beads, 16-mer random dsDNA library, 0.1% formaldehyde crosslink after washing; high values mean tight binding
# FLI1 = molecular target: T1, FLI1 (Homo sapiens, UniProt Q01543 1-452); conditions: protein: recombinant; tags: N-terminal GST; dsDNA, one strand shown
# T1 sequence: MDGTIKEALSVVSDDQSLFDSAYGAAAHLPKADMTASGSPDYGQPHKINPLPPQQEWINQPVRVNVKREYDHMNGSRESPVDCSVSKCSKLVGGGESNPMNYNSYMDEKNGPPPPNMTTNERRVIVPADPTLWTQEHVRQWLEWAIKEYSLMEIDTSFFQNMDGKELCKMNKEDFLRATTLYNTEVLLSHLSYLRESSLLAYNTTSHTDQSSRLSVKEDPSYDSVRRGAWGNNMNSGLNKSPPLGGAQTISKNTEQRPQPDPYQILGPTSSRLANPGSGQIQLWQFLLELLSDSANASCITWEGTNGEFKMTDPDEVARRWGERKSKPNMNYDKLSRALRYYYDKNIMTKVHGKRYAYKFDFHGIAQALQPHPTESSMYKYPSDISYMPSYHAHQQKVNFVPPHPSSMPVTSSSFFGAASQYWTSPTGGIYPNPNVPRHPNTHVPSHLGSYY
# Outline: (§1)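 Beads coated with glutathione captured GST-fused human transcription factors that had been expressed in yeast, and the factors were then given DNA barcodes and pooled with a tag-only sample. The pools were incubated with 200 nmole of a random double-stranded 16-mer DNA library in Tris/NaCl/DTT/glycerol buffer for 30 min at room temperature, washed, crosslinked with 0.1% formaldehyde and proximity-ligated with BsaI/T4 ligase at 37 °C for 1 h. PCR amplification and Illumina NextSeq500 sequencing came last. Binding signal is each hexamer's read frequency for a factor divided by its frequency for the tag-only sample.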
# ELK1 = molecular target: T2, ELK1 (Homo sapiens, UniProt P19419 1-428); conditions: protein: recombinant; tags: N-terminal GST; dsDNA, one strand shown
# T2 sequence: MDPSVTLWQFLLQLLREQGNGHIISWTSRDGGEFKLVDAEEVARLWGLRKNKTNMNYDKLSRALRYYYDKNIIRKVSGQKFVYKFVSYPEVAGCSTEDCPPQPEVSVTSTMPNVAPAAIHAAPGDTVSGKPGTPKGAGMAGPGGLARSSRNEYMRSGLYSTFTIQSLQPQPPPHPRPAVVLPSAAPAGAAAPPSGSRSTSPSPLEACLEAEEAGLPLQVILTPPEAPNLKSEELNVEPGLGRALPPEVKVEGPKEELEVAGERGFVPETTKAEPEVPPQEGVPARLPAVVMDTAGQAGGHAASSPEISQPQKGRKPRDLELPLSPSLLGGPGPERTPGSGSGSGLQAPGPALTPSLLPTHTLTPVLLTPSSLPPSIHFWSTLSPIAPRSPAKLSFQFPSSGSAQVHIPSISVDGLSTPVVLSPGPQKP
# Outline: as §1
# GABPA = molecular target: T3, GABPA (Homo sapiens, UniProt Q06546 1-454); conditions: protein: recombinant; tags: N-terminal GST; dsDNA, one strand shown
# T3 sequence: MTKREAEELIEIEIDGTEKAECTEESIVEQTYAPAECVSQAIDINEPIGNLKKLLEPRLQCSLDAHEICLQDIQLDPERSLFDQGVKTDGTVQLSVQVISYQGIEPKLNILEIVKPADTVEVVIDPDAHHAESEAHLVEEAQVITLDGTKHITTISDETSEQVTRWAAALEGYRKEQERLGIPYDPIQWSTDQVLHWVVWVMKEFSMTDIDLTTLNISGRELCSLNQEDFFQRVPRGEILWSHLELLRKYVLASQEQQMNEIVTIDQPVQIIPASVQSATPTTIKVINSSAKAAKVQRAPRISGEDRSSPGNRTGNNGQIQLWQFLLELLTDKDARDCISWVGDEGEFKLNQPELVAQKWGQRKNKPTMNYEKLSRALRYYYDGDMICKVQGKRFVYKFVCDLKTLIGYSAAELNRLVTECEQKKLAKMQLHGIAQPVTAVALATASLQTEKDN
# Outline: as §1
# ERG = molecular target: T4, ERG (Homo sapiens, UniProt P11308 1-479); conditions: protein: recombinant; tags: N-terminal GST; dsDNA, one strand shown
# T4 sequence: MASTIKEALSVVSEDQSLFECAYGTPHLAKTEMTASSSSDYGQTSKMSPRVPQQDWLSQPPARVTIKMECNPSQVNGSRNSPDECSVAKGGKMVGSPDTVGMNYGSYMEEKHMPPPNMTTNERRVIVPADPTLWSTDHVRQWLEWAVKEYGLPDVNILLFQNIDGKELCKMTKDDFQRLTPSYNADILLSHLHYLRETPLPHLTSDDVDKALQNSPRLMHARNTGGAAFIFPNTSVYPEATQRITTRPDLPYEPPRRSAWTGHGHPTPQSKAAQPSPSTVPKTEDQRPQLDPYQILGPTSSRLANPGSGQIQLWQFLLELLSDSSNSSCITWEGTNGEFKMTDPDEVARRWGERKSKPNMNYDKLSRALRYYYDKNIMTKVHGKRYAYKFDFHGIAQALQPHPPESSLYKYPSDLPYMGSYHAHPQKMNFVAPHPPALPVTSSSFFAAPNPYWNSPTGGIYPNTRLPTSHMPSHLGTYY
# Outline: as §1
# ELF1 = ELF1 (Homo sapiens, UniProt P32519 1-619); conditions: protein: recombinant; tags: N-terminal GST; dsDNA, one strand shown
# Outline: as §1
# EHF = molecular target: T5, EHF (Homo sapiens, UniProt Q9NZC4 1-300); conditions: protein: recombinant; tags: N-terminal GST; dsDNA, one strand shown
# T5 sequence: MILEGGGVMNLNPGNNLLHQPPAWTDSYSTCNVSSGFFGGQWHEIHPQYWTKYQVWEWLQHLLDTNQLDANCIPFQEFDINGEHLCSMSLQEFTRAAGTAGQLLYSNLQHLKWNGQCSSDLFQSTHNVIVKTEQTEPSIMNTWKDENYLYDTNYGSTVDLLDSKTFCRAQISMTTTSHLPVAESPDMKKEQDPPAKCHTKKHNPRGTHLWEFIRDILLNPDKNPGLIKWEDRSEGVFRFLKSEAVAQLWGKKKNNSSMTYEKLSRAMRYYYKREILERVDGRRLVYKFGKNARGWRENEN
# Outline: as §1
# SPI1 = SPI1 (Homo sapiens, UniProt P17947 1-270); conditions: protein: recombinant; tags: N-terminal GST; dsDNA, one strand shown
# Outline: as §1
# SPIB = SPIB (Homo sapiens, UniProt Q01892 1-262); conditions: protein: recombinant; tags: N-terminal GST; dsDNA, one strand shown
# Outline: as §1
# ELK3 = molecular target: T6, ELK3 (Homo sapiens, UniProt P41970 1-407); conditions: protein: recombinant; tags: N-terminal GST; dsDNA, one strand shown
# T6 sequence: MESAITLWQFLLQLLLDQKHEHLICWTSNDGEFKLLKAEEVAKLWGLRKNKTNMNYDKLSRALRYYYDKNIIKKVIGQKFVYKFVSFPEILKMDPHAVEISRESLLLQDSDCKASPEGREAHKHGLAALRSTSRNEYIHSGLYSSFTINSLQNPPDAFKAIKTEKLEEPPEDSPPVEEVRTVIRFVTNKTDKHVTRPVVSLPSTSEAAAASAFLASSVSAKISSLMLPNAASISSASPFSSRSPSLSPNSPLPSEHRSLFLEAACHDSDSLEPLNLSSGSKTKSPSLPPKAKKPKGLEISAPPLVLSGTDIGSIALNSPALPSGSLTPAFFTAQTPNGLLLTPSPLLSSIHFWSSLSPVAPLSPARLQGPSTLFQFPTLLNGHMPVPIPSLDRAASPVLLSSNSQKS
# Outline: as §1
# FEV = molecular target: T7, FEV (Homo sapiens, UniProt Q99581 1-238); conditions: protein: recombinant; tags: N-terminal GST; dsDNA, one strand shown
# T7 sequence: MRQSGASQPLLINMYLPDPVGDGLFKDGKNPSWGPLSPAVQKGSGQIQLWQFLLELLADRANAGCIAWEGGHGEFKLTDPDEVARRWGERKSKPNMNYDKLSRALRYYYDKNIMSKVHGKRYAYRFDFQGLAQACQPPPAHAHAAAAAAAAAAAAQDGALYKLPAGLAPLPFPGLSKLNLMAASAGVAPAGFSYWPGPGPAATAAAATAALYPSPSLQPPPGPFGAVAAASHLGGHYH
# Outline: as §1
# ETV5 = ETV5 (Homo sapiens, UniProt P41161 1-510); conditions: protein: recombinant; tags: N-terminal GST; dsDNA, one strand shown
# Outline: as §1
# HSF1 = HSF1 (Homo sapiens, UniProt Q00613 1-529); conditions: protein: recombinant; tags: N-terminal GST; chain copies: 3; dsDNA, one strand shown
# Outline: as §1
# SPIC = molecular target: T8, SPIC (Homo sapiens, UniProt Q8N5J4 1-248); conditions: protein: recombinant; tags: N-terminal GST; dsDNA, one strand shown
# T8 sequence: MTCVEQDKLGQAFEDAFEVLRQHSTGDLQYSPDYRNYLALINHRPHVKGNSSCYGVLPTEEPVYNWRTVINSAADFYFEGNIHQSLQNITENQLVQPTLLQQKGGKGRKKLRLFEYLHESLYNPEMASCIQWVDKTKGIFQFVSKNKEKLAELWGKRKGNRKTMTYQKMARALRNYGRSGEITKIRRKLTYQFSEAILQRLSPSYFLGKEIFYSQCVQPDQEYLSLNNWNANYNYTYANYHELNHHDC
# Outline: as §1
# ELF4 = ELF4 (Homo sapiens, UniProt Q99607 1-663); conditions: protein: recombinant; tags: N-terminal GST; dsDNA, one strand shown
# Outline: as §1
# ELK4 = molecular target: T9, ELK4 (Homo sapiens, UniProt P28324-2 1-405); conditions: protein: recombinant; tags: N-terminal GST; dsDNA, one strand shown
# T9 sequence: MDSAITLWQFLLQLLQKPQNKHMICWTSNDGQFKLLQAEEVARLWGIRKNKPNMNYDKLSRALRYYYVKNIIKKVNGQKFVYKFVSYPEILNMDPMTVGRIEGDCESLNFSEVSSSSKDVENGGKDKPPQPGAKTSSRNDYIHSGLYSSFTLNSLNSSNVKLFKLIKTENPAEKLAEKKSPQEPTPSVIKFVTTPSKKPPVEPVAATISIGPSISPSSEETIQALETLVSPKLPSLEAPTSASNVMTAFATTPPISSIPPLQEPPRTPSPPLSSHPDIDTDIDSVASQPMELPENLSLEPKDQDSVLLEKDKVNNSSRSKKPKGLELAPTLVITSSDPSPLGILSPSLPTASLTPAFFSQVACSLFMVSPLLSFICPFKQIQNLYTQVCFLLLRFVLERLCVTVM
# Outline: as §1
# ETV2 = molecular target: T10, ETV2 (Homo sapiens, UniProt O00321 1-342); conditions: protein: recombinant; tags: N-terminal GST; dsDNA, one strand shown
# T10 sequence: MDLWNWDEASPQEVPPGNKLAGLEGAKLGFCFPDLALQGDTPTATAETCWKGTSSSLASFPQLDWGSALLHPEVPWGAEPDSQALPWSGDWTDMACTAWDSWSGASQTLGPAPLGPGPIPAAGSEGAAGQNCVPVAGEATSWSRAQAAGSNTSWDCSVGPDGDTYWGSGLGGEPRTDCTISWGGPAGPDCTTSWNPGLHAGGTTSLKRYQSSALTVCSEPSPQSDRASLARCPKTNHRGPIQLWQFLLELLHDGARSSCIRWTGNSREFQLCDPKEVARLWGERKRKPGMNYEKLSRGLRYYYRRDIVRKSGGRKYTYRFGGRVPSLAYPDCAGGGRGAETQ
# Outline: as §1
# ELF3 = molecular target: T11, ELF3 (Homo sapiens, UniProt P78545 1-371); conditions: protein: recombinant; tags: N-terminal GST; dsDNA, one strand shown
# T11 sequence: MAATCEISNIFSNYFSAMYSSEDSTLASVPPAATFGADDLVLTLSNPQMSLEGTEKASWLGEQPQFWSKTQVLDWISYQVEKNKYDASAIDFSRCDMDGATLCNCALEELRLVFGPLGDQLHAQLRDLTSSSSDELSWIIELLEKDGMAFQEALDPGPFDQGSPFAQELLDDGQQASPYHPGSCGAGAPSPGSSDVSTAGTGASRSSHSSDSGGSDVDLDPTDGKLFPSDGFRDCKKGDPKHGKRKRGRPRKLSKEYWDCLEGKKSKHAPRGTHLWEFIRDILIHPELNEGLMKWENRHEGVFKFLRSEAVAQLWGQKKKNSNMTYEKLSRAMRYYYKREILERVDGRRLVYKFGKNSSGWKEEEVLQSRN
# Outline: as §1
# CRX = CRX (Homo sapiens, UniProt O43186 1-299); conditions: protein: recombinant; tags: N-terminal GST; dsDNA, one strand shown
# Outline: as §1
# ETV1 = ETV1 (Homo sapiens, UniProt P50549 1-477); conditions: protein: recombinant; tags: N-terminal GST; dsDNA, one strand shown
# Outline: as §1
# Sequence of SPIB (Q01892 whole entry): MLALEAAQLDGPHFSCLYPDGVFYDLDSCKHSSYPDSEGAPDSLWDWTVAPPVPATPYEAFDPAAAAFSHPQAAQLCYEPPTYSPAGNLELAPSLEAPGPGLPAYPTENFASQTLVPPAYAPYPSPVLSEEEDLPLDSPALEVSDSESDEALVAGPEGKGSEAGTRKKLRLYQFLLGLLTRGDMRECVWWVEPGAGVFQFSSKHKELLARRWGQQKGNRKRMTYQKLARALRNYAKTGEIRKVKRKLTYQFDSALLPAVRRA
# Sequence of ELF1 (P32519 whole entry): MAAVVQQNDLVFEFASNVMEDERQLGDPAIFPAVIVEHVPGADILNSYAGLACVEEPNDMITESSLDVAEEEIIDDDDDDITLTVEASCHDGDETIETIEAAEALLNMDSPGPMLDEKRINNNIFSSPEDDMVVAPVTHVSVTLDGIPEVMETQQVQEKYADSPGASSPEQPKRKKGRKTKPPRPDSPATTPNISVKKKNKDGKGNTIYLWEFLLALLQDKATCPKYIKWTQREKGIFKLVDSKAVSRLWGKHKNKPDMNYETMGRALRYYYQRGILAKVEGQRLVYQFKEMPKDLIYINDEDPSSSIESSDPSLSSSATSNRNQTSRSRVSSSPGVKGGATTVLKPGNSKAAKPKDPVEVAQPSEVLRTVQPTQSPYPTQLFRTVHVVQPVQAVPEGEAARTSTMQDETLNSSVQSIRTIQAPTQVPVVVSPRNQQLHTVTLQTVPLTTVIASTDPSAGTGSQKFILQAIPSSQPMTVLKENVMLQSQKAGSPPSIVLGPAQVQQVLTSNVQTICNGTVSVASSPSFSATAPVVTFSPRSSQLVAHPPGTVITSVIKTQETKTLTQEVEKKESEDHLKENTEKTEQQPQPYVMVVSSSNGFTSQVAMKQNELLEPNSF
# Sequence of HSF1 (Q00613 whole entry): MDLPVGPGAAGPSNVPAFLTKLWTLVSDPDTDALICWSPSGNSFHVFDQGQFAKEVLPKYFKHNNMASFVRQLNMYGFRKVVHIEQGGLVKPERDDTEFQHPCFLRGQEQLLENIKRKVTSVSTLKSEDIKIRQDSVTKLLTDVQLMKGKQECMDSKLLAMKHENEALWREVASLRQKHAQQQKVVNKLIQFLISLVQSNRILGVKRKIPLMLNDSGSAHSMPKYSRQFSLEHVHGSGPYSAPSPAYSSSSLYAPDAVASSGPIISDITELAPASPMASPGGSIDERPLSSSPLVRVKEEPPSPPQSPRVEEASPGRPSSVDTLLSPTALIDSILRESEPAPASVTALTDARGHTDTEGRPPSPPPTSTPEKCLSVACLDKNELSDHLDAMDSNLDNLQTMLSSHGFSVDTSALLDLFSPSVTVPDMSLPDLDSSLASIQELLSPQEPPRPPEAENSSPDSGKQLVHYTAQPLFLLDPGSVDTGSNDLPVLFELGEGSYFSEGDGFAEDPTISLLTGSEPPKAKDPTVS
# Sequence of CRX (O43186 whole entry): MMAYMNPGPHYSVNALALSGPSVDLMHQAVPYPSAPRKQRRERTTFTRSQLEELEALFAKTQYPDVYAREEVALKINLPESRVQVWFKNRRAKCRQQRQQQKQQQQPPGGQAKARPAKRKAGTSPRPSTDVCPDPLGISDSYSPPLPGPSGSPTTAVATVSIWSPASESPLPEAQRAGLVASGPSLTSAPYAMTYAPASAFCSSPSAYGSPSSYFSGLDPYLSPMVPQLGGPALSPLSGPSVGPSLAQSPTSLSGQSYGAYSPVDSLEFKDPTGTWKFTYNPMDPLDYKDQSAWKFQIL
# Sequence of ETV1 (P50549 whole entry): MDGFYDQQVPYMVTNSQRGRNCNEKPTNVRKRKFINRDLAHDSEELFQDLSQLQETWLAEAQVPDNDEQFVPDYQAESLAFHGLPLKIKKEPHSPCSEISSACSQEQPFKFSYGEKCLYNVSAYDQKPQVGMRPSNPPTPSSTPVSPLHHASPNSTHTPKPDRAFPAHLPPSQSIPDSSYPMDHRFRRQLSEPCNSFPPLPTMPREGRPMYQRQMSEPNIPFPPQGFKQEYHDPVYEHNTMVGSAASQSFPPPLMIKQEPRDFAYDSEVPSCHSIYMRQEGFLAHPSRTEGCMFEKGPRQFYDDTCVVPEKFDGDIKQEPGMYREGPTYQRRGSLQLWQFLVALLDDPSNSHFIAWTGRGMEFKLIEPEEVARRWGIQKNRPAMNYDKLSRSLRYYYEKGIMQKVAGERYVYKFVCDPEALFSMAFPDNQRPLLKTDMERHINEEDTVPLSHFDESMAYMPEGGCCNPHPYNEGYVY
# Sequence of ELF4 (Q99607 whole entry): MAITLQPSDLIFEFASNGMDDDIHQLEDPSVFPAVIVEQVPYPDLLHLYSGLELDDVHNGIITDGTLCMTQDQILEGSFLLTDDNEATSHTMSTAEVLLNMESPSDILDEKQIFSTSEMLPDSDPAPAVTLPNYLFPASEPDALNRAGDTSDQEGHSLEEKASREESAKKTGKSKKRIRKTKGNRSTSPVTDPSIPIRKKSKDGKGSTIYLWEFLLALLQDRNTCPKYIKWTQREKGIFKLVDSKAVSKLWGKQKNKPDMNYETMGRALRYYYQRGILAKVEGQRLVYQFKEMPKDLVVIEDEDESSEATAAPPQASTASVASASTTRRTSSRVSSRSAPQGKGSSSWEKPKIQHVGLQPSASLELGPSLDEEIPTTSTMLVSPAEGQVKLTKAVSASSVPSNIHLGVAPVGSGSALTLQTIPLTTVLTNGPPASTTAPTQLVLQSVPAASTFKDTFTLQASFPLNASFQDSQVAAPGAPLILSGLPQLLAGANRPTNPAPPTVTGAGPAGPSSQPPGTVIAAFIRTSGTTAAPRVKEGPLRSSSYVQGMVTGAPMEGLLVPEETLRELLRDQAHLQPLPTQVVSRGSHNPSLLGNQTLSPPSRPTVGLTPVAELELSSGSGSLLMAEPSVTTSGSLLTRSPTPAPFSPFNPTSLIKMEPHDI
# Sequence of ETV5 (P41161 whole entry): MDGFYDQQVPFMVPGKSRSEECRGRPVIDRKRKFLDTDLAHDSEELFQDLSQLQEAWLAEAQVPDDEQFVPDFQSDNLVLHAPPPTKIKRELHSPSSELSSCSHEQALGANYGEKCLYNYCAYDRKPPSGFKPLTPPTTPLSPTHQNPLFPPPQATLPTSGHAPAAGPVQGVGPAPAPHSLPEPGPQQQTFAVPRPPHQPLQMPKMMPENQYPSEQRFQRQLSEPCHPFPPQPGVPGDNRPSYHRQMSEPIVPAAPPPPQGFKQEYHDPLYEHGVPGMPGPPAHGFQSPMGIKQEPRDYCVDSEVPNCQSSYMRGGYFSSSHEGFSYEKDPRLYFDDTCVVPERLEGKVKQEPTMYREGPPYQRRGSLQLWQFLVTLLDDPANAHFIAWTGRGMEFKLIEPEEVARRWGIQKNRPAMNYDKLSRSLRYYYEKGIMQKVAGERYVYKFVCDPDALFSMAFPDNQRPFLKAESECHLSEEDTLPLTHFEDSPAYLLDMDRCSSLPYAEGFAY
sequence,measurement,setting,value
GTCTTT,binding signal,FLI1,"1.28 fold enrichment (6-mer frequency, TF over GST control)"
same,binding signal,ELK1,"1.21 fold enrichment (6-mer frequency, TF over GST control)"
same,binding signal,GABPA,"1.35 fold enrichment (6-mer frequency, TF over GST control)"
same,binding signal,ERG,"1.15 fold enrichment (6-mer frequency, TF over GST control)"
same,binding signal,ELF1,"1.26 fold enrichment (6-mer frequency, TF over GST control)"
same,binding signal,EHF,"1.2 fold enrichment (6-mer frequency, TF over GST control)"
same,binding signal,SPI1,"1.38 fold enrichment (6-mer frequency, TF over GST control)"
same,binding signal,SPIB,"1.23 fold enrichment (6-mer frequency, TF over GST control)"
same,binding signal,ELK3,"1.34 fold enrichment (6-mer frequency, TF over GST control)"
same,binding signal,FEV,"1.14 fold enrichment (6-mer frequency, TF over GST control)"
same,binding signal,ETV5,"1.22 fold enrichment (6-mer frequency, TF over GST control)"
same,binding signal,HSF1,"1.22 fold enrichment (6-mer frequency, TF over GST control)"
same,binding signal,SPIC,"1.26 fold enrichment (6-mer frequency, TF over GST control)"
same,binding signal,ELF4,"1.22 fold enrichment (6-mer frequency, TF over GST control)"
same,binding signal,ELK4,"1.21 fold enrichment (6-mer frequency, TF over GST control)"
same,binding signal,ETV2,"1.12 fold enrichment (6-mer frequency, TF over GST control)"
same,binding signal,ELF3,"1.27 fold enrichment (6-mer frequency, TF over GST control)"
same,binding signal,CRX,"1.24 fold enrichment (6-mer frequency, TF over GST control)"
same,binding signal,ETV1,"1.13 fold enrichment (6-mer frequency, TF over GST control)"
